# From PubChem BioAssay
# In the library only some 1.1% were active in any assay of this set; here they are far more common.
# LAP4 TOR yeast = alters LAP4-GFP fluorescence in TOR pathway yeast screen; GFP response vs DMSO, % at 10 µM; actives 0.34% (n = 320,000); S. cerevisiae LAP4-GFP multiplex, flow cytometry GFP, 3 h; median GFP as percent of DMSO wells;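 active = GFP response vs DMSO above a set limit, about the screen mean plus 3 SD, cut at about 150% in these data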
# CIT2 TOR yeast = yeast TOR pathway CIT2-GFP modulation; S. cerevisiae CIT2-GFP strain, flow cytometry, 3 h; 100 means same as DMSO wells; GFP response vs DMSO, % at 10 µM; actives 0.065% (n = 320,000);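 active = GFP response relative to DMSO above a set limit, near the screen mean plus 3 SD, cut at about 150% in these data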;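 also: ratio of well median GFP fluorescence to mean of DMSO wells on the plate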
# AGP1-GFP MLPCN = modulators of TOR pathway AGP1-GFP in S. cerevisiae. S. cerevisiae AGP1-GFP multiplex flow cytometry, 3 h; GFP as percent of DMSO wells. GFP response vs DMSO, % at 10 µM. actives 0.02% (n = 320,000). AID 2066;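 active = GFP response relative to DMSO above a set limit, near screen average plus 3 SD, cut at about 150% in these data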;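 also: median GFP channel fluorescence of the gated AGP1 strain per well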
# RPL19A-GFP yeast = modulators of TOR pathway RPL19A-GFP in S. cerevisiae. S. cerevisiae RPL19A-GFP strain, flow cytometry, 3 h; stronger effect = lower value. percent response vs DMSO, % at 10 µM. actives 0.3% (n = 330,000). AID 2025;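 active = percent response vs DMSO below 50%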;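 also: median channel GFP fluorescence of the barcoded RPL19A-GFP strain; ratio of sample median GFP to plate DMSO average so 100% = DMSO; lower means less RPL19A-GFP as with rapamycin TOR inhibition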
# VLA-4 inh = inhibition in a human VLA-4 binding assay. P13612. VLA-4 expressing cells, ligand binding flow cytometry. inhibition, % (about 7 µM as worked out from the volumes in the protocol). actives 0.2% (n = 330,000); in the data active = inhibition above about 50%
# Target sequence (P13612 whole entry, looked up): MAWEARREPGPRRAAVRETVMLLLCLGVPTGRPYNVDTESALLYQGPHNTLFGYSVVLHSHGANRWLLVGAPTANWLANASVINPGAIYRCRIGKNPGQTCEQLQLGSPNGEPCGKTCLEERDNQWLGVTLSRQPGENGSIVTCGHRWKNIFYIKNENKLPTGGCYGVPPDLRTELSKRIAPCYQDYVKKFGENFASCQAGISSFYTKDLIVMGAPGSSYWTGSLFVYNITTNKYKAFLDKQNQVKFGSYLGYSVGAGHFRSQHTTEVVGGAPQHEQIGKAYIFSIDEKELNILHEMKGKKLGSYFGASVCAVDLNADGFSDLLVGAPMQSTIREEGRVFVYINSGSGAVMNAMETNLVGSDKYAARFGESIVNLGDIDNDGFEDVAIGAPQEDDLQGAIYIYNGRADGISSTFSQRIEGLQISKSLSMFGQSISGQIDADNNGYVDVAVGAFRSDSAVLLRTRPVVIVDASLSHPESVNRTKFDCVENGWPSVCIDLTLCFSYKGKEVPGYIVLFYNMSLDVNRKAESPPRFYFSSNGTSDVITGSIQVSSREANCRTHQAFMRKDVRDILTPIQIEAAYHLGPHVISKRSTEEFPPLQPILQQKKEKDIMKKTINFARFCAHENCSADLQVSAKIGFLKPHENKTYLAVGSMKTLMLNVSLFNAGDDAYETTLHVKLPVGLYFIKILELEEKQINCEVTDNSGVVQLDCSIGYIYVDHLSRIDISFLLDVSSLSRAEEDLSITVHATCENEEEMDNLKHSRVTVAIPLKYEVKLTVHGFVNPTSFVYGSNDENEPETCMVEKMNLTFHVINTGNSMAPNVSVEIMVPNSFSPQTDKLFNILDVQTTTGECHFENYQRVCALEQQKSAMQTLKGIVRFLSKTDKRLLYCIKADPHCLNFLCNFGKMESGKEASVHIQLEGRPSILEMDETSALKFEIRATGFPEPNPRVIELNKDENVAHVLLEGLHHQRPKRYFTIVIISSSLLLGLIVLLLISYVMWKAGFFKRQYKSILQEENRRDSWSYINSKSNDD
# MEP2 TOR yeast = yeast TOR pathway MEP2-GFP modulation. S. cerevisiae MEP2-GFP strain, flow cytometry GFP, 3 h; 100% = DMSO control level. GFP response vs DMSO, % at 10 µM. actives 0.51% (n = 330,000). AID 2016;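 active = GFP response versus DMSO above a set limit, roughly screen mean plus 3 SD, cut at about 180% in these data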;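 also: median GFP fluorescence of the barcode-gated MEP2-GFP cells per well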
# LAP4-GFP pick2 = reconfirmed LAP4-GFP TOR pathway modulator in yeast; shares compounds with LAP4 TOR yeast; S. cerevisiae LAP4-GFP strain, flow cytometry GFP, 3 h; GFP response vs DMSO, % at 10 µM; actives 20% (n = 590);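 active = GFP signal as percent of the solvent control above about 150%, meaning raised reporter expression, limit read from the data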;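 also: ratio of well median GFP fluorescence to plate DMSO mean so 100% = DMSO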
# MEP2-GFP pick2 = reconfirmed MEP2-GFP TOR pathway modulator in yeast | actives 10% (n = 590) | shares compounds with LAP4 TOR yeast | GFP response vs DMSO, % at 10 µM | S. cerevisiae MEP2-GFP strain, flow cytometry GFP, 3 h | AID 2622;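 active = GFP signal above 150% of the solvent control wells, that is a rise of more than half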;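 also: median channel GFP fluorescence of all gated yeast cells per well; ratio of median GFP to plate DMSO average so 100% = DMSO level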
# RPL19A-GFP pick2 = second confirmation of modulators of TOR reporter RPL19A-GFP in yeast; shares compounds with LAP4 TOR yeast; S. cerevisiae RPL19A-GFP strain, flow cytometry GFP, 3 h; stronger effect = lower value; 100% means same as DMSO wells; GFP response vs DMSO, % at 10 µM; actives 3% (n = 590);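 active = under 65% GFP response relative to DMSO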;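 also: median GFP channel fluorescence per well over the all cells gate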
# CIT2 GFP CP2 = yeast CIT2-GFP TOR reporter modulation, second cherry pick | shares compounds with LAP4 TOR yeast | S. cerevisiae CIT2-GFP strain, flow cytometry GFP, 3 h; DMSO control wells read 100% | GFP response vs DMSO, % at 10 µM | actives 8% (n = 590);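 active = GFP response vs DMSO above about 150%, limit read from the data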;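 also: median green fluorescence per well over all gated yeast cells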
# AGP1-GFP pick2 = yeast AGP1-GFP TOR reporter modulation, second cherry pick; percent response vs DMSO, % at 10 µM; shares compounds with LAP4 TOR yeast; S. cerevisiae AGP1-GFP strain, flow cytometry GFP, 3 h; AID 2643; 590 tested, under 10 active;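 active = over 150 percent of DMSO response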;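 also: median GFP channel fluorescence over all cells without mother daughter split; sample median GFP divided by mean DMSO control so 100% equals DMSO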
# s288c autofluor = compound is autofluorescent in yeast s288c cells. 610 tested, under 10 active. shares compounds with LAP4 TOR yeast. fluorescence change (kMESF span) at 33 µM. S. cerevisiae s288c, 520 nm autofluorescence, flow cytometry, 3 h; stronger effect = higher value; zero means same as solvent-only cells;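 active = fluorescence span over the dose series, or activity score, above about 33, limit read from the data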
# VLA-4 mod pick = human VLA-4 allosteric modulation in cherry picked compounds; shares compounds with VLA-4 inh; U937 cells, HUTS-21 LIBS mAb binding, flow cytometry; LDV ligand present at threefold Kd; inhibition, % at 6.7 µM; actives 2% (n = 1,300); AID 2813; in the data active = inhibition above about 40%;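 also: 0% = ligand without compound and 100% = no ligand background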
# Active calls of the source: *; / = no result given.
SMILES,LAP4 TOR yeast,CIT2 TOR yeast,AGP1-GFP MLPCN,RPL19A-GFP yeast,VLA-4 inh,MEP2 TOR yeast,VLA-4 mod pick,others
C[C@]12CCC3C(CC[C@H]4C[C@@H](O)CC[C@]34C)C1CC[C@@]2(O)C(F)(F)F (some centres undefined),94,95,95,97,-11,90,/,
CCOC(=O)c1c(NC(=O)C(c2ccccc2)c2ccccc2)sc2c1C1CCN2CC1,107,115,105,102,-4,108,-3,
Cc1ccc(OP(N)(=O)Oc2ccc(C)cc2)cc1,102,93,99,99,9,100,/,
COc1ccc(-n2c(CNCCc3ccc(C)cc3)nc3ccccc3c2=O)cc1,100,96,98,105,9,105,/,
CN1C2CCC1CC(OC(=O)c1ccc([N+](=O)[O-])cc1)C2 (centres undefined),97,100,108,102,12,107,/,
CCc1c(-c2ccccc2)nc2ccccc2c1C(=O)N1CCC2(CC1)OCCO2,110,100,102,102,11,100,/,
CCN(CC)CCC(=O)O[C@H]1CC[C@]2(C)C3CC[C@@]4(C)C(CC[C@]4(C)O)C3CC[C@H]2C1 (some centres undefined),177*,90,112,81,-13,92,/,LAP4-GFP pick2=100;MEP2-GFP pick2=103;RPL19A-GFP pick2=101;CIT2 GFP CP2=100;AGP1-GFP pick2=96
CCN(CC)c1ccc(N=Cc2c(O)n(Cc3ccccc3)c(=O)[nH]c2=O)cc1,100,97,99,98,-7,108,-22,
c1ccc2c(c1)Nc1ccccc1S2,113,71,78,93,55*,93,13,
COc1ccc(-n2c(/C=C/c3ccc(O)c(OC)c3)nc3ccccc3c2=O)cc1,103,96,98,103,-229,110,/,
Cc1cc(OCC(=O)N2CCC(C(=O)O)CC2)c2c3c(c(=O)oc2c1)CCC3,106,106,103,100,-14,118,/,
CCN(CC)c1ccc(N=Cc2c(O)n(-c3ccccc3)c(=O)[nH]c2=O)cc1,111,95,103,97,-23,97,/,
CN1C2CCC1C(C(=O)O)C(OC(=O)c1ccccc1)C2 (centres undefined),99,92,95,96,35,97,3,
O=c1[nH]c(=S)n(Cc2ccc(F)cc2)c(O)c1/C=N/N1CCCCC1,90,101,96,99,56*,99,-7,
Nc1cc(Cl)c2nonc2c1[N+](=O)[O-],86,72,87,88,50*,93,32,
COC(=O)C1=C(c2ccc3ccccc3c2)C[C@@H]2CC[C@H]1N2C(=O)NCc1ccc(C(F)(F)F)cc1,99,96,95,94,-1,97,/,
Cc1cccc(CN2CCCN(Cc3ccc(Cl)cc3)S2(=O)=O)c1,109,104,108,102,45,104,-1,
CN(C)C(=O)Oc1ccnc2cc(Cl)ccc12,101,94,105,95,-18,97,/,LAP4-GFP pick2=99;MEP2-GFP pick2=95;RPL19A-GFP pick2=100;CIT2 GFP CP2=105;AGP1-GFP pick2=100;s288c autofluor=0.1
CC1CC(OC(=O)c2ccccc2)CC(C)N1C (centres undefined),125,101,112,97,12,115,/,
CCOc1cccc(CNCCc2c(C)[nH]c3ccc(OC(F)(F)F)cc23)c1O,99,93,100,98,65*,101,39,
COC(=O)C1C2CC[C@@H](CC1OC(=O)c1ccccc1)N2 (some centres undefined),109,101,100,103,8,102,-1,
CCCCCn1c(=O)c(C(=O)Nc2nc3ccccc3[nH]2)c(O)c2ccccc21,111,89,103,98,3,98,/,LAP4-GFP pick2=98;MEP2-GFP pick2=97;RPL19A-GFP pick2=100;CIT2 GFP CP2=104;AGP1-GFP pick2=97;s288c autofluor=0.1
Fc1cccc(F)c1-c1nc(-c2ccc(Cl)cc2)no1,113,102,108,101,-1,103,/,
CN=C1CN(O)C(c2ccccc2)=c2cc(Cl)ccc2=N1,92,95,94,104,14,96,/,
CN1[C@@H]2CC[C@H]1CC(OC(=O)C1C=Nc3ccccc31)C2 (some centres undefined),186*,106,110,82,51*,177*,11,
SMILES,LAP4 TOR yeast,CIT2 TOR yeast,AGP1-GFP MLPCN,RPL19A-GFP yeast,VLA-4 inh,MEP2 TOR yeast,VLA-4 mod pick,others
C/C1=C\[C@@H](C)C/C=C/[C@H]2[C@@H]3O[C@]3(C)[C@@H](C)[C@H]3[C@H](Cc4c[nH]c5ccccc45)NC(=O)[C@]32C(=O)/C=C/C(=O)[C@@H]1O,105,96,99,97,70*,104,37,
O=C(/C=C/C=C/c1ccccc1)CC1(O)C(=O)Nc2ccccc21 (centres undefined),117,107,111,106,2,112,/,
Cc1ccc(CN2CCCN(Cc3ccc(C)cc3)S2(=O)=O)cc1,110,92,97,105,4,107,/,
O=C1CN(O)C(c2ccccc2)=c2cc(Cl)ccc2=N1,98,104,101,96,101*,110,-12,
O=C1NC(=O)N(CCC2=CCCCC2)C(=O)/C1=C\c1cccs1,123,76,83,94,3,85,/,
Cc1cc(C)cc(N2C(=O)NC(=O)/C(=C\c3cccn3-c3ccccc3)C2=O)c1,90,97,97,103,44,100,16,
